# Compounds with a hit are over-represented: about 19% of the library has one in this group of screens.
# IL-1B inflam inh: blocks inflammasome-driven IL-1 beta release; AID 743279; THP-1 LPS/ATP IL-1B secretion, AlphaLISA, 16 h; active compounds read low; hit rate 4.7% among 360,000; activity change, % at 57.5 µM; in the data active = activity change below about -50%; inconclusive = mostly about -30% to -49%; note: % is set by controls: 0 for no effect and ±100 for the full control effect
#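 THP-1 cells pretreated 1 hr with compounds (up to 57.5 uM final), then stimulated with LPS (250 ng/mL final) plus ATP (1.25 mM final); secreted IL-1B measured by AlphaLISA after 16 hr, decreased signal indicating inhibition.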
# DT40 TDP1 CPT: DT40-hTDP1 cell growth loss with CPT; chicken DT40 Tdp1-/-;hTDP1 cells + 20 nM CPT, ATP luminescence, 48 h; Potency, µM (doses to about 46.2 µM), for the others: at the highest dose activity change, negative = growth inhibition, most hits filed as inhibitors; hit rate 12% among 420,000; AID 686979; note: potency is the fitted concentration of half-maximal effect; % is set by controls: 0 for no effect and ±100 for the full control effect; nearly all actives have a fitted effect of over 55% in size
#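 Cell growth measured by CellTiter-Glo luminescence after a minimum 48 h, 37 C compound exposure with 20 nM CPT in Tdp1-knockout DT40 cells stably expressing hTDP1, seeded 400/well; qHTS titration format.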
# TDP1 inh: blocks human tyrosyl-DNA phosphodiesterase 1; AID 485290; Q9NUW8; hit rate 0.28% among 350,000; Potency, µM (titrated, usually from 130 µM), for inactives: top-dose activity change, negative = inhibition, usual class: inhibitors; recombinant TDP1, AlphaScreen DNA substrate cleavage; note: potency is the fitted concentration of half-maximal effect; % is set by controls: 0 for no effect and ±100 for the full control effect; nearly all actives have a fitted effect of over 40% in size
# Target sequence (Q9NUW8 whole entry, looked up): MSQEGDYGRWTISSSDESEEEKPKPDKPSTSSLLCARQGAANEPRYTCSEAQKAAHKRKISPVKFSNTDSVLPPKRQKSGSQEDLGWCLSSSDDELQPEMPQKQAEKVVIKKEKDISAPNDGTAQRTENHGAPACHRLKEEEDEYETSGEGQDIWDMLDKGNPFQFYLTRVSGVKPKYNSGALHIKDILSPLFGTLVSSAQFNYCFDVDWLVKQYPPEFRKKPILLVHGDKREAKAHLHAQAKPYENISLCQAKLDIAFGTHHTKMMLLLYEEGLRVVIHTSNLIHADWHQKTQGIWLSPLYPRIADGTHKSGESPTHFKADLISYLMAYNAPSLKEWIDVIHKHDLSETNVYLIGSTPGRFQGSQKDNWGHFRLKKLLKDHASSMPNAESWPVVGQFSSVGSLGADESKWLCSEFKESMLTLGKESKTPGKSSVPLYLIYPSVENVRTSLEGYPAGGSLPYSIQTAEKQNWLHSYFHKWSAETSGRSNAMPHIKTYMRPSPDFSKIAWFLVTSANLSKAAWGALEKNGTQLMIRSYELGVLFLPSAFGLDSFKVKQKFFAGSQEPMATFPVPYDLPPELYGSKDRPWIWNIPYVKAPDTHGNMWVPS
#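 Tdp1 1 nM final; 15 min RT w/ cpd; substrate 15 nM, 5 min; beads 10 ug/ml, 10 min; AlphaScreen read. Neg ctrl: no enzyme.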
# TGFb SMAD3 inh: inhibitors of TGF-b signaling; HepG2 CAGA-GFP TGF-b/SMAD3 reporter, GFP fluorescence, 18 h; TGF-beta stimulated, 500 pg/mL final; Potency, µM (top dose mostly 46.1 µM), inactives show top-dose activity, negative = inhibition, actives largely listed as inhibitors; hit rate 1.2% among 410,000; AID 588855; note: potency is the fitted concentration of half-maximal effect; % is set by controls: 0 for no effect and ±100 for the full control effect; nearly all actives have a fitted effect of over 65% in size
#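 Inhibition was scored as loss of TGF-beta-induced (500 pg/mL final, 18 hours, 37 degrees C) GFP in HEPG2 cells carrying a CAGA-GFP reporter, in DMEM with 1% FBS. Well GFP was summed per cell; Activity was normalised to unstimulated and stimulated DMSO wells, then concentration-response fitting.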
# DT40 TDP1 no CPT: qHTS for Inhibitors of human tyrosyl-DNA phosphodiesterase 1 (TDP1): qHTS in cells in absence of CPT. DT40 Tdp1-/- hTDP1 cells, no CPT, ATP luminescence, 48 h. Potency, µM (titrated, usually from 46.2 µM), without a hit: at the top dose activity change, negative = growth inhibition, hits mostly inhibitors. hit rate 15% among 420,000; note: potency is the fitted concentration of half-maximal effect; % is set by controls: 0 for no effect and ±100 for the full control effect; nearly all actives have a fitted effect of over 55% in size
#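 Luminescent ATP content (CellTiter-Glo) served as the growth readout. Knockout chicken DT40 cells expressing human TDP1 were exposed to compounds without camptothecin for a minimum 48 hr at 37 °C.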
# HepG2 tox: counter-screen for TGF-b inhibitors: cytotoxicity in HepG2 cells; hit rate 0.76% among 410,000; HepG2 CAGA-GFP viability, ATP luminescence, 18 h; Potency, µM (doses to about 46.1 µM), for the others: top-dose activity change, negative = cytotoxicity, hits mostly cytotoxic; note: potency is the fitted concentration of half-maximal effect
#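 HepG2 CAGA-GFP cells (1000/well, DMEM with 1% FBS) received compound, then TGF-beta at 500 pg/mL final, and were incubated 18 hours at 37 degrees C. Viability was read by CellTiter-Glo luminescence. Media-only wells were set as complete cell-killing and DMSO as no toxicity.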
# Numbers without * were called inactive; ? = inconclusive; nt = not tested or not shown; [ ] = dose if it differs, or a comment. Unless noted, calls come from the whole dose curve; as a rule, active = well fitted curve in the direction sought with a large enough effect; inconclusive = small, poorly fitted or top-dose-only effect, or another doubt; inactive = no such curve, though single readings can be large; an effect the other way counts as inactive or inconclusive.
SMILES,IL-1B inflam inh,DT40 TDP1 CPT,TDP1 inh,TGFb SMAD3 inh,DT40 TDP1 no CPT,HepG2 tox
CCOC(=O)c1cnc2nc(NCc3cccc(Br)c3)[nH]n2c1=O,nt,-5.3%,7.4%,-2.0%,-3.7%,2.2%
Cc1cccc(N(C)C(=O)C(Cc2ccccc2)NS(=O)(=O)c2cccc3nsnc23)c1 (centres undefined),nt,?,4.7%,-21.1%,?,-13.7%
CCN1C(C)=C(C(=O)OC)C(c2ccccc2)N2C(=O)[C@](O)(C(=O)OC)C(c3ccccc3)C(C(=O)c3ccccc3)=C12 (some centres undefined),nt,nt,4.8%[21 µM],nt,nt,nt
CC(C)CNS(=O)(=O)c1cc(C(=O)OCC(=O)c2ccc3c(c2)OCCO3)c(Cl)cc1Cl,-239.7*,-21.1%,5.6%,-8.4%,?,-28.3%
CCN(CC)CCNC(=O)C1CCCN(c2ncnc3onc(C)c23)C1 (centres undefined),nt,0.3%,4.2%,18.5%,-5.3%,5.2%
CCC(C)n1c(SCC(=O)NCCc2ccc(S(N)(=O)=O)cc2)nc2ccsc2c1=O (centres undefined),15.3,?,-5.3%,12.6%,?,4.1%
CCCSc1ncc(Cl)c(C(=O)Nc2ccc(S(=O)(=O)N3CC(C)OC(C)C3)cc2)n1 (centres undefined),2.3,?,7.8%,?,16.4µM*,3.7%
OC(COCc1ccccc1)CN1CCCCC1 (centres undefined),13.7,10.6%,0.6%,-2.1%,8.5%,-3.2%
Oc1ccc(/C=N/Nc2nc(-c3ccc(Cl)cc3)cc(C(F)(F)F)n2)cc1,-99.1*,?,8.1%,?,?,-100.4%
CC(C)Cn1c(-c2ccccc2Cl)nc2ccccc21,nt,?,-2.5%,-24.9%,16.4µM*,-22.1%
COc1ccc(CNC(=O)CCn2c(=O)c3cccn3c3ccc(F)cc32)cc1OC,nt,-46.4%,3.9%,5.6%,?,26.2%
NNC(=O)CSc1cccc2cccnc12,-26.9,4.5%,-2.5%,4.9%,3.1%,-12.9%
NC(=O)c1c(NC(=O)CN2C(=O)CCC2=O)sc2c1CCCCC2,0.0,-5.3%,1.1%,5.0%,-20.3%,2.2%
COc1ccc(-c2nc3n(n2)C(c2ccccc2F)C(C(=O)Nc2cccnc2)=C(C)N3)cc1OC (centres undefined),nt,?,nt,?,-92.2%,-21.3%
C=CCn1c(C)cc(C(=O)CSc2nnc(-c3cccc(S(=O)(=O)N(CC)CC)c3)o2)c1C,-0.1,?,4.2%,-1.4%,?,-25.9%
CCOC(=O)Cc1cc(-c2ccccc2)nc2ccc3ccccc3c12,27.6,?,nt,6.5%,13µM*,-4.6%
COc1ccc(CN=C(N)N=C(N)N)cc1Cl,4.9,?,2.3%,0.0%,20.6µM*,0.0%
CCCCCCC(=O)Nc1nc(C)c(-c2csc(Nc3ccc(Cl)cc3)n2)s1,7.4,2.31µM*,5.9%,?,4.61µM*,-18.3%
COc1ccc(C(=O)N2CC(=O)Nc3ccc(C)cc3C2c2ccccc2)cc1OC (centres undefined),nt,?,2.9%,-0.2%,?,-22.2%
O=C1C=C(c2cccc(CO)c2)C[C@@H](c2ccc(F)cc2)C1,-3.4,-28.0%,0.4%,2.4%,-27.0%,-15.3%
OC(c1ccc(Cl)cc1)c1nnc(-c2ccccc2)o1 (centres undefined),-10.0,-17.3%,-5.1%,-1.6%,?,-15.5%
CN(C)S(=O)(=O)c1cccc(NC(=O)c2cc(-c3cccs3)nn2-c2ccccc2)c1,0.0,?,-2.4%,-0.4%,14.6µM*,-7.4%
Cc1ccc(NC(=O)c2cnn3c(C(F)F)cc(-c4ccccc4)nc23)c(C)c1,nt,-1.8%,0.0%,0.3%,18.4µM*,15.1%
CC(=O)c1cccc(NC(=O)C2Cc3c(-c4cccc(F)c4)ccnc3O2)c1 (centres undefined),0.0,18.4µM*,nt,6.5%,?,5.9%
OC(CNCc1ccccc1)c1ccccc1 (centres undefined),9.3,-17.5%,-2.9%,3.1%,-16.5%,-1.7%
SMILES,IL-1B inflam inh,DT40 TDP1 CPT,TDP1 inh,TGFb SMAD3 inh,DT40 TDP1 no CPT,HepG2 tox
CC(C)C(C)(C)C(C)(C)C(C)(C)S,nt,10.8%[92.5 µM],7.6%,nt,6.3%[92.5 µM],nt
COC(=O)c1ccc(Nc2nnc(-c3ccc(C)c(S(=O)(=O)NCC4CCCO4)c3)c3ccccc23)cc1 (centres undefined),-63.1*,23.1µM*,2.6%,10.3%,23.1µM*,-15.3%
CC(C)OCCCN1CC(=O)N2C(c3cccc([N+](=O)[O-])c3)c3[nH]c4ccccc4c3C[C@H]2C1=O (some centres undefined),0.0,?,nt,?,-18.9%,-29.4%
CCOc1ccc(CCNC(=O)C2CCCN(S(=O)(=O)c3c(C)n[nH]c3C)C2)cc1OCC (centres undefined),3.1,?,-3.1%,8.7%,9.2µM*,25.4%
CCOc1ccc(-c2ccc(NS(=O)(=O)c3cc(C)ccc3OC)cc2)nn1,nt,13µM*,5.3%,-7.0%,23.1µM*,-20.5%
Cc1cccc(-c2nc3nc(C)cc(NC(C)c4ccccc4)n3n2)c1 (centres undefined),nt,nt,6.5%,-5.3%,nt,-9.7%
N#Cc1ccc(NC(=O)COCc2cc(-c3ccc(F)cc3)on2)cc1,nt,?,0.0%,-3.3%,20.6µM*,-8.0%
COc1cc2c(cc1NC(=O)CN(C)Cc1cccc(OC)c1OC)oc1ccccc12,-13.8,20.6µM*,4.7%,?,13µM*,-2.2%
C/C=C\C1=C(CO)[C@H](O)[C@H]2OC2[C@@H]1O (some centres undefined),nt,nt,24.9%[21 µM],nt,nt,nt
O=C(OCc1c(Cl)nc2sccn12)c1cc2c(s1)CCCC2,-13.9,14.1µM*,3.2%,15.9%,?,1.0%
COCc1cc(C)nc(Sc2nc3c(c(=O)n(C)c(=O)n3C)n2C)c1C#N,0.0,-6.9%,nt,-2.6%,2.8%,-26.1%
COCCNC(=O)CCCn1c(SCc2ccccc2Cl)nc2c(sc3ccccc32)c1=O,nt,?,5.9%,87.5%,9.2µM*,70.2%

# Screening data deposited in PubChem BioAssay by National Center for Advancing Translational Sciences (NCATS).
